Values joined by “and” are separate entries in the source; they are usually repeats but may differ in a detail not shown here. Equal entries are not always repeated. Inconclusive results are not listed. Active and inactive are the calls of the source. Unless noted, calls come from the whole dose curve; as a rule, active = well fitted curve in the direction sought with a large enough effect; inconclusive = small, poorly fitted or top-dose-only effect, or another doubt; inactive = no such curve, though single readings can be large; an effect the other way counts as inactive or inconclusive.
Legend:
[1] = target: Cellular tumor antigen p53 (Homo sapiens) (UniProt P04637); experiment: Primary qHTS for small molecule compounds that upregulate eGFP-tagged delta133p53alpha (in N-terminal) cells. (AID 2060322); conditions: NCI-H358 eGFP-delta133p53alpha fluorescence, 24 h; activation: hits give high values;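 note: cells pre-induced with doxycycline then dosed without doxycycline; 0% = DMSO vehicle and 100% = reference activator; nearly all actives have a fitted effect of over 75% in size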
Procedure, shortened: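 NCI-H358 cells pre-induced 24 h with 10 ng/ml doxycycline for eGFP-delta133p53alpha, plated dox-free and exposed 24 h at 37C to titrated compounds. Fixed, Hoechst-stained; gated GFP peak intensity by laser scanning cytometry, normalized to DMSO (0%) and 57.5 uM 5-azacytidine (100%).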

[2] = target: Cellular tumor antigen p53 (Homo sapiens) (UniProt P04637); experiment: Primary qHTS for small molecule compounds that upregulate eGFP-tagged delta133p53alpha (in C-terminal) cells. (AID 2060324); conditions: NCI-H358 delta133p53alpha-eGFP (C-terminal tag), GFP fluorescence imaging, 24 h; series mostly up to 57.5 µM;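 note: 0% = DMSO wells and 100% = 57.5 µM 5-azacytidine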
Procedure, shortened: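 Read-out: gated-cell GFP peak intensity (laser scanning cytometer), plate-normalized with DMSO as 0% activity, after 24 h compound exposure at 37C. Cells were C-terminal eGFP-tagged delta133p53alpha NCI-H358, doxycycline-induced (100 ng/ml, 24 h) before plating.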

[3] = target: Aldehyde dehydrogenase, mitochondrial (Homo sapiens) (UniProt P05091); experiment: qHTS for Inhibitors of the Aldehyde Dehydrogenase Family (ALDH2) Validation screens (AID 2061302; active = well fitted inhibition curve with a large enough effect; title and protocol of this record describe different tests;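 note: plate controls were DMSO vehicle for no effect and maximal DPI positive control response for full effect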); conditions: ALDH inhibition qHTS; series mostly up to 42.6 µM
[4] = target: Retinaldehyde dehydrogenase 3 (Homo sapiens) (UniProt P47895); experiment: qHTS for Inhibitors of the Aldehyde Dehydrogenase Family (ALDH1A3) Validation screen (AID 2061312); conditions: ALDH1A3 enzyme inhibition qHTS validation, fluorescence; series mostly up to 84.7 µM; note: % is set by controls: 0 for no effect and ±100 for the full control effect; nearly all actives have a fitted effect of over 45% in size

Chain of Cellular tumor antigen p53 (Homo sapiens) (P04637 whole entry, looked up): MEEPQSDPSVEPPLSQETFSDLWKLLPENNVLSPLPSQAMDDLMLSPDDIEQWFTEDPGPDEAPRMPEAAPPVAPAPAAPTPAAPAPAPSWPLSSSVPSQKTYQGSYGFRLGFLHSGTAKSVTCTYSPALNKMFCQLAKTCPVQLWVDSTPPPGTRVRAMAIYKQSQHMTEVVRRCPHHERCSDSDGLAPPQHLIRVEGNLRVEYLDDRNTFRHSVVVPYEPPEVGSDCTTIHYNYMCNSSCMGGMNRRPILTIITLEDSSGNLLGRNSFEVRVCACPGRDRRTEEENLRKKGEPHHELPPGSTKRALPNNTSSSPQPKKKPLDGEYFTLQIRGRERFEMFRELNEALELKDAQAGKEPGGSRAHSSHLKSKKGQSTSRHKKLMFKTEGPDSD

COc1ccccc1N1CCN(CCCNc2c(C)c(=O)n(C)c(=O)n2C)CC1
inactive: activation [1] -0.789% | Potency [2] | Potency [3] | Potency [4]

COc1ccccc1N1CCN(CCCCNC(=O)c2ccc3ccccc3c2)CC1
inactive: activation [1] -23% | Potency [2] | Potency [3] | Potency [4]

O=C(O)c1cc(=O)cc(C(=O)O)[nH]1
inactive: activation [1] -16.3% | Potency [2] | Potency [3] | Potency [4]

CC(CN(C)C)CN1c2ccccc2CCc2ccccc21 (stereo not drawn)
inactive: activation [1] -10% and -21.6% | Potency [2] | Potency [3] | Potency [4]

CO[C@@]1(NC(=O)CSCC#N)C(=O)N2C(C(=O)O)=C(CSc3nnnn3C)CS[C@@H]21
inactive: activation [1] 11.9% and 5.62% | Potency [2] | Potency [3] | Potency [4]

CCN(c1nc(N)c(C(=O)N=C(N)N)nc1Cl)C(C)C
inactive: activation [1] -41.7% | Potency [2] | Potency [3] | Potency [4]

Cc1cc(NC(=O)Nc2ccc3c(ccn3C)c2)sn1
inactive: activation [1] 51% | Potency [2] | Potency [3] | Potency [4]

Source: PubChem BioAssay (NCATS)
